Paper PMC5540273 (PLoS ONE, 2017)

Test system: EPHB3
Conditions: concentration: 1 μM,replicates: in singlicate; n = 1
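Further: KINOMEscan kinase panel screen.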

SMILES | %Inh [%]
CS(=O)(=O)c1cccc(CNc2nc(Nc3ccc4c(c3)[C@@H]3C[C@@H]4CNC3=O)ncc2C(F)(F)F)c1 | 5
CSc1nccc(-c2c(-c3ccc(F)cc3)ncn2CCCN2CCOCC2)n1.Cl [SB-217146] | 0
O=C1NCCc2[nH]c(-c3ccncc3)cc21 | 44
FC(F)(F)c1cc(Br)cc(Nc2nccc(-c3cnn4ncccc34)n2)c1 [GW810578] | 17
CN(c1ccc2c(c1)nc(NCc1ccc(F)cc1)n2C)c1ccnc(Nc2ccc(CS(C)(=O)=O)cc2)n1.Cl [GW813244] | 5
Cc1ccc(CC(=O)N2CCc3cc(-c4cn(C)c5ncnc(N)c45)ccc32)cc1 [GSK2634758] | 0
O=C(NCC1CC1)c1ccc(-c2cc(C(=O)NC3CC3)ccc2F)cc1 [GW810445] | 0
CCn1c(-c2nonc2N)nc2cncc(Br)c21 [SB-738004] | 0
CN1CCN(CCCNc2nccc(-c3c(-c4ccc(F)cc4)nn4cc(C(N)=O)ccc34)n2)CC1 [GW622475] | 0
O=C(NOCC1CC1)c1cc(Br)c(F)c(F)c1Nc1ccc(I)cc1Cl | 0
Cc1n[nH]c2cc(Nc3ccnc(Nc4cccc(CN5CCOCC5)c4)n3)ccc12 [GW682569] | 12
C[C@@H]1CCN(C(=O)N2CCCC2)C[C@@H]1N(C)c1ncnc2[nH]ccc12 | 26
CS(=O)c1ccc(-c2coc3ccc(-c4n[nH]c(=O)o4)cc23)cc1 (stereo not shown) | 0
